ChEMBL document CHEMBL1201862, “PubChem BioAssay data set” (2004)
Hit rate of the full screen: of about 57,000 sequences, about 4,100 (7.2%) were called active. Cut-off read from the data, not from the text of the source: active = GI50 up to about 1.1 µM and inactive = higher. Not all results are given here. Potency and affinity values are given separately.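 The compound was tested at five concentrations on cells cultured in 96-well plates, with a 48-hour exposure period. Abbreviation: GI50, concentration required for 50% inhibition of growth.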

System: SK-MEL-5
Assay: NCI tumour cell line growth inhibition, 48 h

Substance | GI50 [µM]
cis-Bis[[(trimethylsilyl)methyl]amino]tetrachloroplatinum(IV), CHEMBL2146191 | 3.48
[Bis(aminomethyl)tetramethylenesilane]tetrachloropaltinum(IV), CHEMBL2146189 | 5.77
CISPLATIN, CHEMBL11359 | 2.69
[Bis(aminomethyl)tetramethylenesilane]dichloropaltinum(II), CHEMBL2146205 | 14.8
[Bis(aminomethyl)pentamethylenesilane]dichloropaltinum(II), CHEMBL2146202 | 3.3
[Bis(aminomethyl)diethylsilane]tetrachloroplatinum(IV), CHEMBL2146203 | 73.8
[Bis(aminomethyl)ethylmethylsilane]tetrachloroplatinum(IV), CHEMBL2146192 | 1.15
[Bis(aminomethyl)pentamethylenesilane]tetrachloropaltinum(IV), CHEMBL2146204 | 3.21
mu-(1,7-nanodiamine-N,N')bis-(cis-aminedichloroplatimum (II)), CHEMBL2146215 | 5.82
[Bis(aminomethyl)dimethylsilane]dichloroplatinum (II), CHEMBL2146201 | 11.2
[Bis(aminomethyl)dimethylsilane]tetrachloroplatinum(IV), CHEMBL2146190 | 3.85
